# According to PubChem BioAssay (EPA / NIEHS):
# “And” between values parts separate entries of the source, which are not always exact repeats. Equal values may be shown once. Records with an inconclusive call do not appear. Some structures have more than one record in an assay (separate samples or runs), and their calls can disagree. The source made the active and inactive calls. The calls were made as follows, unless noted: active = hit-call score of the fitted dose curve at least 0.9, where 1 is the maximum; inconclusive = response in the unintended direction; inactive = score below 0.9.
# Experiments:
# [1] = target: Agonist Androgen Response Element (ARE), AR (gene 367) (UniProt P10275); experiment: OT_AR_ARELUC_AG_1440: Odyssey Thera (OT) 24-hour CHO-K1 Luciferase Assay for Agonist Androgen Response Element (ARE) (AID 2283379)
# How it was run: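 Seed CHO-K1 cells; dose compounds for 24 h; add D-luciferin plus ATP in PBS; read luminescence. Signal increase relative to vehicle defines agonist activity, with at least 3 replicate wells per sample.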
# [2] = target: Bile acid receptor (Homo sapiens) (UniProt Q96RI1); experiment: OT_FXR_FXRSRC1_0480: Odyssey Thera (OT) 8-hour HEK293T Protein-Complementation Assay for Farnesoid X receptor/SRC-1 Co-activator (AID 2283383)
# How it was run: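 Co-activator recruitment to FXR was measured in living HEK293T cells, where interaction of the two fused partners restored an active fluorescent reporter. Signal gain after 8 h treatment was referenced to DMSO.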
# [3] = target: Bile acid receptor (Homo sapiens) (UniProt Q96RI1); experiment: OT_FXR_FXRSRC1_1440: Odyssey Thera (OT) 24-hour HEK293T Protein-Complementation Assay for Farnesoid X receptor/SRC-1 Co-activator (AID 2283384)
# How it was run: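 Cell-based binding reporter: interaction of FXR with SRC-1 brings reporter fragments together, giving a fluorescence signal read 24 h after dosing of HEK293T cells.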
# [4] = target: Retinoic acid receptor RXR-alpha (Homo sapiens) (UniProt P19793); experiment: OT_NURR1_NURR1RXRa_1440: Odyssey Thera (OT) 24-hour HEK293T Protein Complementation Assay for Nurr1/retinoid X receptor (RXR) (AID 2283386)
# How it was run: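 Measured as fluorescence from a reconstituted split reporter, this 24 h HEK293T complementation assay scores compound-induced gain of Nurr1/RXRα association relative to DMSO.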
# [5] = target: Peroxisome proliferator-activated receptor gamma (Homo sapiens) (UniProt P37231); experiment: OT_PPARg_PPARgSRC1_0480: Odyssey Thera (OT) 8-hour Protein-Complementation Assay for Peroxisome Proliferator-activated Receptor Gamma / SRC-1 Co-activator (AID 2283387);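 also: nuclear to cytoplasmic split Venus YFP fluorescence ratio reporting PPARg SRC-1 interaction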
# How it was run: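 Protein-fragment complementation of split Venus YFP reports PPARg/SRC-1 interaction in HEK293T (transfected 48 h before treatment), exposed 8 h. Readout: N/C fluorescence ratio at 488 nm from imaging, Draq5 for segmentation, positive fit relative to DMSO.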
# [6] = target: Peroxisome proliferator-activated receptor gamma (Homo sapiens) (UniProt P37231); experiment: OT_PPARg_PPARgSRC1_1440: Odyssey Thera (OT) 24-hour Protein-Complementation Assay for Peroxisome Proliferator-activated Receptor Gamma/ SRC-1 Co-activator (AID 2283388);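 also: nuclear to cytoplasmic ratio of reconstituted Venus YFP fluorescence in fixed imaged cells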
# How it was run: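 Readout is the 488 nm N/C fluorescence ratio from fixed, Draq5-stained HEK293T cells after 24 h compound exposure. Cells carried transiently transfected PPARg and SRC-1 fused to Venus fragments, transfected 48 h before treatment.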
# [7] = target: Estrogen receptor beta (Homo sapiens) (UniProt Q92731); experiment: OT_ER_ERbERb_1440: Odyssey Thera (OT) 24-hour HEK293T Protein-Complementation Assay for Estrogen Receptor-beta/-beta Homodimer (AID 2283380);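 also: fluorescence gain from ER beta LBD homodimer complementation read by laser scanning cytometry; scored as signal increase over DMSO baseline for both agonists and antagonists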
# How it was run: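 HEK293T cells stably expressing human ER-beta LBD (aa 310-547) PCA homodimer pair, dosed 24 h; formaldehyde-fixed, Draq5-stained. Readout: increase in nuclear (agonist) or nuclear plus cytoplasmic (antagonist) fluorescence intensity versus DMSO, gain-of-signal fitting.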
# [8] = target: Estrogen receptor (Homo sapiens) (UniProt P03372); experiment: OT_ERa_GFPERaERE_0480: Odyssey Thera (OT) 8-hour HeLa Transcription Induction Assay for Estrogen Receptor (AID 2283381; active = hit-call score of the fitted dose curve at least 0.9, where 1 is the maximum; inactive = score below 0.9)
# How it was run: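 Cells (HeLa) receive compound; after 8 h, reporter fluorescence is imaged and quantified by high-content analysis. Gain-of-signal relative to DMSO gives the endpoint.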
# [9] = target: Estrogen receptor (Homo sapiens) (UniProt P03372); experiment: OT_ERa_GFPERaERE_0120: Odyssey Thera (OT) 2-hour HeLa Transcription Induction Assay for Estrogen Receptor (AID 2283382)
# How it was run: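 Measures ESR1 pathway reporter gain-of-signal in HeLa cells after a 2-hour treatment, detected as fluorescent protein induction by microscopy, DMSO as baseline.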
# [10] = target: Retinoic acid receptor RXR-alpha (Homo sapiens) (UniProt P19793); experiment: OT_NURR1_NURR1RXRa_0480: Odyssey Thera (OT) 8-hour HEK293T Protein Complementation Assay for Nurr1/retinoid X receptor (RXR) (AID 2283385)
# How it was run: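 Compounds are applied to HEK293T cells carrying Nurr1 and RXRα linked to reporter fragments. After 8 h, fluorescence intensity reports heterodimer formation, with DMSO as baseline.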
# Agonist Androgen Response Element (ARE), AR (gene 367), sequence (P10275 whole entry, looked up): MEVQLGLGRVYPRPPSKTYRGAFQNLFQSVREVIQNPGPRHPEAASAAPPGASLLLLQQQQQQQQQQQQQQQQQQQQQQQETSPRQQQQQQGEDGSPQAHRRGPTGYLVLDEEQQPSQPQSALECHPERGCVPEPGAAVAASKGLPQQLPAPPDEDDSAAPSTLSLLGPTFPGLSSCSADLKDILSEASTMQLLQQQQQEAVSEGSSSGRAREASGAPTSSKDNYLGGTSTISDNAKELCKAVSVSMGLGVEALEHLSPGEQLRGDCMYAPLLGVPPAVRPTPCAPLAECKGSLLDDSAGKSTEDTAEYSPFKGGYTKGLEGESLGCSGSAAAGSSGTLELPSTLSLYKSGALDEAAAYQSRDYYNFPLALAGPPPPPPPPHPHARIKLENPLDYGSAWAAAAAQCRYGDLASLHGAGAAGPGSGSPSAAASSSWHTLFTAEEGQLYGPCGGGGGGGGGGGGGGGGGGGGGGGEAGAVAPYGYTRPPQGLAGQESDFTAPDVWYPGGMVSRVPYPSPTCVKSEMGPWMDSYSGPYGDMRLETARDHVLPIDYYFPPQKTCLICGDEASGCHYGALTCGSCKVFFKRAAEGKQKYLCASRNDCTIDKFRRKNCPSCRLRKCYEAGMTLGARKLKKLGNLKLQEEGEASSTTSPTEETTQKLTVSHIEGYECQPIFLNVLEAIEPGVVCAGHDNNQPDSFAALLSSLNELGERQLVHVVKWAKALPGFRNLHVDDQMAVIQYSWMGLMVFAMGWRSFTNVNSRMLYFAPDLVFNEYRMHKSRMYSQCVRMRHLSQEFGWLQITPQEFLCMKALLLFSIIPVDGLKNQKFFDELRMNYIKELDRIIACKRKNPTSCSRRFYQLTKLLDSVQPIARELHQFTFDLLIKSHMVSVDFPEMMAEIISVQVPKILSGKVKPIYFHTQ
# Estrogen receptor beta (Homo sapiens), sequence (Q92731 whole entry, looked up, the tested form may be a part): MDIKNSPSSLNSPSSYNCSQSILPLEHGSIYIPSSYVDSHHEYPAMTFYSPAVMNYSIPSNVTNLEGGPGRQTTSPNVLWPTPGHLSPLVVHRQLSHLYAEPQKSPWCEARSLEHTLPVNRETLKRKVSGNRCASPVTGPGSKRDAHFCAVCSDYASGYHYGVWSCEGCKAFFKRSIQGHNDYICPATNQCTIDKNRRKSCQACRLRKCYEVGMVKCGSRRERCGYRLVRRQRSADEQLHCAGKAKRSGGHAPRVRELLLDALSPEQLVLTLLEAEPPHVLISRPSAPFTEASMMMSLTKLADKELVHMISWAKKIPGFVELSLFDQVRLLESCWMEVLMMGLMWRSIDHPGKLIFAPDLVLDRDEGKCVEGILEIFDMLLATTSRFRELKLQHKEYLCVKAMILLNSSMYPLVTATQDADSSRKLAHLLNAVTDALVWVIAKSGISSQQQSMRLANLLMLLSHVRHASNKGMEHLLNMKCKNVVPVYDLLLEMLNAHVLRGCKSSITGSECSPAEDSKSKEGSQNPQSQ
# Peroxisome proliferator-activated receptor gamma (Homo sapiens), sequence (P37231 whole entry, looked up, the tested form may be a part): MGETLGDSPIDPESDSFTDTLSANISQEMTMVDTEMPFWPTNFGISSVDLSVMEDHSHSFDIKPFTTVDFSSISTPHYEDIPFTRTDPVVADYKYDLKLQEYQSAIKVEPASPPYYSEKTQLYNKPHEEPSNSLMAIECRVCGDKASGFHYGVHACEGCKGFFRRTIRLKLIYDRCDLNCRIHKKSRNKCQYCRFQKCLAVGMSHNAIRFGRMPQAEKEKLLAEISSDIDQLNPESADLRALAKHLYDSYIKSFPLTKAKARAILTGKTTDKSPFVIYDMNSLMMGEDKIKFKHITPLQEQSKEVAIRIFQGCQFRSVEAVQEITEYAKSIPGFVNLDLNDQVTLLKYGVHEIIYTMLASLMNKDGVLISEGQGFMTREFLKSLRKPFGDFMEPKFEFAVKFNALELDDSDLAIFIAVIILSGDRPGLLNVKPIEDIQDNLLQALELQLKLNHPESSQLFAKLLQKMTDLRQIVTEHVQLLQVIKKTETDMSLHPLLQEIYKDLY
# Estrogen receptor (Homo sapiens), sequence (P03372 whole entry, looked up): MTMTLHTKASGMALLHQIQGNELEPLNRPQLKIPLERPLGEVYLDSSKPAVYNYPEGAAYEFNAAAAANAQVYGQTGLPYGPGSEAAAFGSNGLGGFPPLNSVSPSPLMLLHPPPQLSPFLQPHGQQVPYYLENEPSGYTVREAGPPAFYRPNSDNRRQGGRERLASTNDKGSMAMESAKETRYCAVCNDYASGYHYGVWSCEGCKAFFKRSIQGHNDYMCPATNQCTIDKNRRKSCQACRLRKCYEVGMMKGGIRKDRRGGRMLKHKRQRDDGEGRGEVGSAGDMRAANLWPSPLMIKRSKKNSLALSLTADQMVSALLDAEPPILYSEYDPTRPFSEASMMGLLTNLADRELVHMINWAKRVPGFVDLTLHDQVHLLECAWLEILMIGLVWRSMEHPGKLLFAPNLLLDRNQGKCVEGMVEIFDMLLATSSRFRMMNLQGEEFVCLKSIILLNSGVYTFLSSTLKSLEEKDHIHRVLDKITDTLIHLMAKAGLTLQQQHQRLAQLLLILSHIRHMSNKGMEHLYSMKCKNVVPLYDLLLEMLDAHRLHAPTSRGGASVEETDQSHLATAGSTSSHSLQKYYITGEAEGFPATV
# Bile acid receptor (Homo sapiens), sequence (Q96RI1 whole entry, looked up, the tested form may be a part): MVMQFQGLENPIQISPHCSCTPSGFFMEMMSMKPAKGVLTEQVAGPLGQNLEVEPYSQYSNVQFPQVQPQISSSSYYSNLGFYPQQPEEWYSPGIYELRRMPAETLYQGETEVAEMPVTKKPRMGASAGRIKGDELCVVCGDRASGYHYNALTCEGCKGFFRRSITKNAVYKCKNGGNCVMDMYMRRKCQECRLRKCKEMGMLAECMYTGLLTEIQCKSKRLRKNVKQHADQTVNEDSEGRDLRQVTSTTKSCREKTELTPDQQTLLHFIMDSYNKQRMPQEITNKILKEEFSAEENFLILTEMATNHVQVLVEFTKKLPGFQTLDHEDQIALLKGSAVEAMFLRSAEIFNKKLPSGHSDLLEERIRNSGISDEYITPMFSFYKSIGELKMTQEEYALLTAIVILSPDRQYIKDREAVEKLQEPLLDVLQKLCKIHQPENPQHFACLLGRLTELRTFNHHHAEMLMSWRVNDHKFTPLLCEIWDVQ
# Retinoic acid receptor RXR-alpha (Homo sapiens), sequence (P19793 whole entry, looked up, the tested form may be a part): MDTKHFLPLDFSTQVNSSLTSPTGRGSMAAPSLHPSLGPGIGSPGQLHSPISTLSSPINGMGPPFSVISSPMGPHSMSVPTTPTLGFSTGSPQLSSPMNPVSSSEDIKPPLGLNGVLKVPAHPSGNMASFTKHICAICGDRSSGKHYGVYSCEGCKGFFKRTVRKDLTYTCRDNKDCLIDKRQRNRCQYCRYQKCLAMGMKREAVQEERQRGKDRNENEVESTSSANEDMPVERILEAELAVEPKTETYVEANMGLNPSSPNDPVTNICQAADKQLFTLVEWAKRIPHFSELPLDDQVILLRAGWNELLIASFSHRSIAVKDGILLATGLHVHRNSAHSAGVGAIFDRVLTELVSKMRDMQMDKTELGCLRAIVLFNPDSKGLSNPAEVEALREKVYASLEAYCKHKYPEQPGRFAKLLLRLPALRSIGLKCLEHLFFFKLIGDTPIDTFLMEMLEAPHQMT
smiles,measurement,setting,value
CCC(=C(c1ccc(O)cc1)c1ccc(OCCN(C)C)cc1)c1ccccc1,outcome,[1],inactive
same,AC50,[2],7.35 µM (active) and 7.42 µM (active) and 7.26 µM (active)
same,outcome,[2],inactive
same,AC50,[3],7.46 µM (active) and 7.54 µM (active) and 7.53 µM (active)
same,outcome,[3],inactive
same,outcome,[4],inactive
same,outcome,[5],inactive
same,outcome,[6],inactive
N#C[C@@H]1CC(F)(F)CN1C(=O)CNC1CC2CCC(C1)N2c1ncccn1 (stereo partly drawn),outcome,[1],inactive
same,outcome,[7],inactive
same,outcome,[8],inactive
same,outcome,[9],inactive
same,outcome,[3],inactive
same,outcome,[10],inactive
same,outcome,[4],inactive
same,outcome,[5],inactive
same,outcome,[6],inactive
O=C(O)c1ccccc1C(c1ccc(O)cc1)c1ccc(O)cc1,AC50,[1],1.95 µM (active)
same,outcome,[1],inactive
same,outcome,[7],inactive
same,outcome,[9],inactive
same,outcome,[10],inactive
same,outcome,[4],inactive
same,outcome,[5],inactive
same,outcome,[6],inactive
COCC(C)OCC(C)O (stereo not drawn),outcome,[1],inactive
same,outcome,[7],inactive
same,outcome,[9],inactive
same,outcome,[3],inactive
same,outcome,[10],inactive
same,outcome,[4],inactive
same,outcome,[5],inactive
same,outcome,[6],inactive
Cc1oc(-c2ccccc2)nc1CCOc1ccc(C[C@H](Nc2ccccc2C(=O)c2ccccc2)C(=O)O)cc1,outcome,[1],inactive
same,outcome,[7],inactive
same,outcome,[9],inactive
same,AC50,[10],0.0302 µM (active)
same,AC50,[4],0.214 µM (active)
NC(=O)N1C(=O)C(C(=O)c2cc(Cl)cs2)c2cc(F)c(Cl)cc21 (stereo not drawn),outcome,[1],inactive
same,outcome,[7],inactive
same,outcome,[9],inactive
same,outcome,[2],inactive
same,AC50,[3],81.9 µM (active)
same,AC50,[10],13.2 µM (active)
same,outcome,[10],inactive
same,AC50,[4],32.9 µM (active)
same,outcome,[4],inactive
same,outcome,[5],inactive
same,outcome,[6],inactive
CCCOC(=O)c1ccc(O)cc1,AC50,[7],8.13 µM (active)
same,AC50,[8],27.6 µM (active)
same,outcome,[9],inactive
same,outcome,[2],inactive
same,AC50,[3],58.5 µM (active)
same,outcome,[10],inactive
same,outcome,[4],inactive
same,outcome,[5],inactive
same,outcome,[6],inactive
O=C(O)Cc1cc(I)c(Oc2cc(I)c(O)c(I)c2)c(I)c1,outcome,[7],inactive
same,AC50,[8],44.5 µM (active)
same,AC50,[9],48.3 µM (active)
same,AC50,[10],11.6 µM (active)
same,AC50,[4],6.55 µM (active)
same,AC50,[5],10.6 µM (active)
same,AC50,[6],11.8 µM (active)
CCN(CC)CCNc1ccc(CNC=O)c2sc3ccc(OC)cc3c(=O)c12,outcome,[7],inactive
same,AC50,[9],20.2 µM (active)
same,AC50,[2],11.6 µM (active)
same,AC50,[3],11.9 µM (active)
same,AC50,[10],11.4 µM (active) and 11.9 µM (active)
same,AC50,[4],11.7 µM (active) and 11.8 µM (active)
same,outcome,[5],inactive
same,outcome,[6],inactive
Oc1cccc(O)c1,AC50,[7],18 µM (active)
same,AC50,[8],52.9 µM (active)
same,outcome,[9],inactive
same,outcome,[2],inactive
same,outcome,[3],inactive
same,outcome,[10],inactive
same,outcome,[4],inactive
same,outcome,[5],inactive
same,outcome,[6],inactive
CC(C)(C)c1cc(C(C)(C)C)c(O)c(C(C)(C)C)c1,AC50,[7],66.3 µM (active)
same,outcome,[8],inactive
same,outcome,[9],inactive
same,AC50,[2],81.1 µM (active)
same,AC50,[3],92.6 µM (active)
same,AC50,[10],84.3 µM (active) and 77.2 µM (active)
same,AC50,[4],85 µM (active)
same,outcome,[5],inactive
same,outcome,[6],inactive
CCCCCCCCCCCCN1CCCC1=O,outcome,[7],inactive
same,outcome,[9],inactive
same,AC50,[2],11.6 µM (active)
same,AC50,[3],11.2 µM (active)
same,AC50,[10],12.4 µM (active)
same,AC50,[4],11.7 µM (active)
same,outcome,[5],inactive
same,outcome,[6],inactive
CCCCCCC(=O)O,outcome,[7],inactive
same,outcome,[9],inactive
same,outcome,[2],inactive
same,outcome,[3],inactive
same,outcome,[10],inactive
same,outcome,[4],inactive
CN1CCN(c2ccccc2/C=C2\SCCN(c3ccc(Cl)c(Cl)c3)C2=O)CC1,outcome,[7],inactive
same,AC50,[8],19.5 µM (active)
same,AC50,[9],68.3 µM (active)
same,outcome,[5],inactive
same,outcome,[6],inactive
CC[C@H](c1ccc(O)cc1)[C@@H](CC)c1ccc(O)cc1,outcome,[1],inactive
same,AC50,[2],50 µM (active) and 65.7 µM (active)
same,outcome,[2],inactive
same,AC50,[3],24.5 µM (active) and 31.9 µM (active)
same,outcome,[3],inactive
same,outcome,[10],inactive
same,outcome,[4],inactive
same,outcome,[5],inactive
same,outcome,[6],inactive
OCCC(F)(F)C(F)(F)C(F)(F)C(F)(F)C(F)(F)C(F)(F)F,outcome,[7],inactive
same,AC50,[9],11.6 µM (active)
same,outcome,[2],inactive
same,outcome,[3],inactive
same,outcome,[10],inactive
same,outcome,[4],inactive
same,outcome,[5],inactive
same,outcome,[6],inactive
O=c1c(-c2ccc(O)cc2)coc2cc(O)ccc12,outcome,[1],inactive
same,AC50,[2],36.7 µM (active) and 37.1 µM (active)
same,outcome,[2],inactive
same,AC50,[3],48.1 µM (active) and 33.8 µM (active) and 30.5 µM (active)
same,AC50,[10],50 µM (active)
same,outcome,[10],inactive
same,AC50,[4],14.4 µM (active) and 27 µM (active)
same,outcome,[4],inactive
same,outcome,[5],inactive
same,outcome,[6],inactive
Oc1cc2ccccc2c2ccccc12,outcome,[1],inactive
same,outcome,[7],inactive
same,AC50,[8],28.9 µM (active)
same,outcome,[9],inactive
same,outcome,[10],inactive
same,outcome,[5],inactive
same,outcome,[6],inactive
CC(=O)CC(C)(C)O,outcome,[1],inactive
same,outcome,[7],inactive
same,outcome,[8],inactive
same,outcome,[9],inactive
same,outcome,[2],inactive
same,outcome,[3],inactive
same,outcome,[4],inactive
same,outcome,[5],inactive
same,outcome,[6],inactive
